# PubChem BioAssay (NCI)
# The panel holds about 79,000 compounds, 15% with a hit somewhere; the sample as a whole holds those more often. A number with no mark means an inactive call. Calls of active or inactive are those of the source. No stated cut-off is given here; in the data, active means growth inhibition above about 70%; inactive means the rest. Where a SMILES comes first, the peptide text is derived from it. Bridges are numbered along the chain shown (N, C = ends). The star is where a group is joined. Cbz = O=C(OCc1ccccc1)*; OBn = c1ccc(CO*)cc1
# Experiment: NCI Yeast Anticancer Drug Screen. Data for the bub3 strain (AID 167)
# Conditions: S. cerevisiae bub3 mutant strain, at 50.0 µM, active compounds read high
# Summary of the method: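 Screening used yeast with an engineered genetic alteration affecting cell cycle control. Compound-exposed cultures were compared with vehicle cultures, and reduced growth was taken as inhibition.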
row,Compound,growth inhibition
1,CSc1nc(NC2OC(CO)C(O)C(O)C2O)cc(=O)[nH]1 (stereo not given),7.5%
2,O=c1nc(N2CCSCC2)ccn1C1OC(CO)C(O)C1O (stereo not given),-3.5%
3,Oc1ccc(Br)cc1C(c1ccc2c(c1)OCO2)N1CCOCC1 (stereo not given),1.45%
4,CC(C)C(O)C(=O)C(O)C(C)C (stereo not given),3.4%
5,N#CC(/C(=N\NC(N)=S)C(=O)NC1C2CC3CC(C2)CC1C3)c1ccc(Cl)cc1 (stereo not given),15.4%
6,CC(=O)N=C1CSc2ccccc2N1C,-15.5%
7,CCOCCOC(=O)OCCOCC,12.1%
8,Cc1ccc(-c2cnc3c(n2)c(=O)[nH]c(=O)n3C)cc1,17.4%
9,NC(=O)N/N=C1\CC2CCC1C2Cl (stereo not given),-13.7%
10,C/[N+]([O-])=N/COC1OC(COC2OCC(O)C(O)C2O)C(O)C(O)C1O (stereo not given),8.85%
11,C#CCN(C(=O)C(F)(F)F)C(/C=C\C(=O)OC)(C(=O)OCC)C(=O)OCC,-17.2%
12,Cc1ncc(N)nc1C,-22.6%
13,CCCCc1c2c(nn1C(C)=O)C(=O)C=C(Nc1ccccc1)C2=O,4.7%
14,O=[N+]([O-])c1ccc(S(=O)(=O)Nc2ccccc2-c2ccccc2)cc1,98.8% (active)
15,Oc1ccccc1C=NCCCN=Cc1ccccc1O,48.8%
16,COc1ccc(OC)c2c3c([nH]c12)C(=O)Nc1nc(N)nc(N)c1C3,31.9%
17,CCc1cc(C(C)(C)C)c(O)c(C(C)(C)C)c1,8.4%
18,CN(C)CCC(c1ccccc1)c1ccccc1,14.7%
19,O=CC(=O)c1cccc([N+](=O)[O-])c1,-29.2%
20,c1ccc(CNCCCNCCCCNCCCNCc2ccccc2)cc1,17.8%

row,Compound,growth inhibition
1,CN(C=O)C1CCC2C3CC=C4CC(OC=O)CCC4(C)C3CCC21C (stereo not given),-2.9%
2,C[N+](C)(C)CC(=O)N/N=C(\C(=O)Nc1ccc(Cl)cc1)C1C(=O)N(c2ccccc2)N=C1N (stereo not given),-6.95%
3,COC(OC)c1cccnc1C,-23.5%
4,COc1ccc(NCc2cnc3nc(N)nc(N)c3c2C)cc1,1.85%
5,Cc1cc2ccccc2c[n+]1CC(=O)c1ccc([N+](=O)[O-])cc1,7.35%
6,COc1cc(OC)c2c(c1)OC(c1ccccc1)CC2=O (stereo not given),13.8%
7,COC(=O)C1CCC(=O)NCCCCC(NC(=O)C(CC(=O)OCc2ccccc2)NC(=O)OCc2ccccc2)C(=O)N1 (stereo not drawn) (Cbz-Asp(OBn)-Lys-Glu-OMe; lactam 2-3; configuration not given here),28.4%
8,NC1=NN(c2c(Cl)cc(Cl)cc2Cl)C(=O)C1,33%
9,COC(=O)/C=C(C)/C=C/C1OC(C)OCC1O (stereo not given),-5.45%
10,CC12CC3CC(C1)CC(NCCO)(C3)C2,-5.45%
11,CCOC(=O)c1ccc(/C(C)=N/NC(N)=S)cc1,5.35%
12,CC(=O)Oc1ccccc1C(=O)OC(=O)c1ccccc1OC(C)=O,0%
13,CCOc1c(OC)ccc(C(C)=O)c1O,3%
14,O=C(CCn1ccnc1[N+](=O)[O-])NCCCn1ccnc1[N+](=O)[O-],-34.4%
15,O=C(Cl)N(C1CCCCC1)C1CCCCC1,2.35%
16,CC(C)CC1=C(N(C)C)C(=O)C=C(N(C)C)C1=O,-9.85%
17,N#CC(C(=O)O)=C1CCCCCC1,5.5%
18,CC(=O)N(C)N=Nc1ccc(Cl)cc1,3.8%
19,NC(=O)c1ccc[n+](CCCCCCCCCCC(=O)[O-])c1,4.75%
20,C=CCCC(=O)CC(=O)OCC,-8%
